In the supplement of paper PMC6555819 one finds PBM binding z-score data, which are given here for seven sequences.

Holding throughout (experiment): PBM binding z-score (relative to random genomic background probes); higher = stronger binding; sequences stand for … in GC…GCGATTGACAGCGTAGAATGAAGG
The test system of experiment [1] is FXR:RXRa (NR concentration 270 nM, RXRa partner concentration 90 nM). The essentials: (§1)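 Regression normalization was applied to scanned fluorescence from custom Agilent 4×180K protein-binding microarrays. Before scanning, arrays were incubated 1 h with ligand-free nuclear receptor dimers, and binding was detected with antibodies against each partner (one per run). Binding z-scores use the random background probes as reference.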

Experiment [2] deals with LXRa:RXRa (NR concentration 270 nM, RXRa partner concentration 90 nM). A digest of the protocol:
as §1

Experiment [3] relates to LXRa homodimer (NR concentration 270 nM). The essentials:
as §1

Experiment [4] relates to LXRb:RXRa (NR concentration 270 nM, RXRa partner concentration 90 nM). The essentials:
as §1

The subject of experiment [5] is LXRb homodimer (NR concentration 270 nM). A digest of the protocol:
as §1

The test system of experiment [6] is PPARa:RXRa (NR concentration 270 nM, RXRa partner concentration 90 nM). The essentials:
as §1

In experiment [7] the test system is PPARg:RXRa (NR concentration 180 nM, RXRa partner concentration 90 nM). A digest of the protocol: as §1
Experiment [8] concerns PPARg:RXRa 270nM:90nM, anti-RXR (NR concentration 270 nM, RXRa partner concentration 90 nM). A digest of the protocol: as §1
Experiment [9] has as its system PPARg:RXRa 30nM:10nM, anti-RXR (NR concentration 30 nM, RXRa partner concentration 10 nM). The essentials: as §1
The subject of experiment [10] is PPARg:RXRa 90nM:30nM, anti-RXR (NR concentration 90 nM, RXRa partner concentration 30 nM). A digest of the protocol:
as §1

For experiment [11], the system named is PPARg:RXRa DBDmut IVT, anti-RXR (DBD mutation: RXRa K156A/R161A, NR concentration 270 nM, RXRa partner concentration 90 nM). A digest of the protocol:
as §1

The test system of experiment [12] is PPARg:RXRa IVT, anti-PPARg (NR concentration 270 nM, RXRa partner concentration 90 nM). The essentials: as §1
The test system of experiment [13] is PPARg DBDmut:RXRa IVT, anti-PPARg (DBD mutation: PPARg1 K132A/R137A, NR concentration 270 nM, RXRa partner concentration 90 nM). The essentials: as §1
Experiment [14] relates to PPARg DBDmut IVT, anti-PPARg (DBD mutation: PPARg1 K132A/R137A, NR concentration 270 nM). A digest of the protocol:
as §1

Experiment [15] relates to PPARg homodimer (NR concentration 180 nM). A digest of the protocol:
as §1

For experiment [16], the system named is PXR:RXRa (NR concentration 270 nM, RXRa partner concentration 90 nM). The essentials: as §1
Experiment [17] concerns PXR homodimer (NR concentration 270 nM). A digest of the protocol: as §1
Experiment [18] has as its system RARa:RXR (NR concentration 270 nM, RXRa partner concentration 90 nM). The essentials:
as §1

For experiment [19], the system named is RARa homodimer (NR concentration 270 nM). A digest of the protocol:
as §1

Experiment [20] has as its system RARb:RXRa (NR concentration 270 nM, RXRa partner concentration 90 nM). A digest of the protocol: as §1

CCTTACGGGTCACTGACAGGTTGTAGCATTTGGA: the PBM binding z-score is 5.1 in [1]; 3.61 in experiment [2]; 0.156 in experiment [3]; 3.17 in experiment [4]; -0.356 in experiment [5]; 4.93 in experiment [6]. Besides, the PBM binding z-score in experiment [7] was found to be 4.26; in experiment [8], 4.06; in experiment [9], 0.971; in [10] it was 2.97; in experiment [11], 3.45; in experiment [12], 3.69. The PBM binding z-score is 0.239 in experiment [13]; -0.219 in experiment [14]; 2.3 in experiment [15]; 3.28 in experiment [16]; -0.0802 in experiment [17]; 4.11 in experiment [18]. Moreover, the PBM binding z-score in experiment [19] was 0.949; in [20], 3.79.

Consider TCTAGTAGTTGATTAGGGCAACCGAAACAGCGGA, for which the PBM binding z-score was 0.323 in experiment [1]; 0.0277 in [2]; -0.246 in experiment [3]; 0.0544 in [4]; -0.448 in experiment [5]; 0.658 in experiment [6]. Moreover, the PBM binding z-score came out at 0.17 in experiment [7]; 1.41 in experiment [8]; 2.74 in experiment [9]; 2.06 in [10]; 1.59 in experiment [11]; 1.34 in experiment [12]. The PBM binding z-score in [13] is -0.69; in experiment [14], 0.23; in experiment [15] it was -0.0887; in experiment [16], 0.0313; in [17] it was -0.395; in experiment [18] it was 0.285. Besides, the values for the PBM binding z-score in experiment [19] and in experiment [20] were -0.475 and 0.581, respectively.

Regarding CAATCTAGGTCAAGAGGTCAAAGTCCGCTTCCCG, the PBM binding z-score was 7.07 in experiment [1]; 6.49 in [2]; 6.61 in experiment [3]; 5.64 in experiment [4]; 2.31 in [5]; 6.48 in [6]. The PBM binding z-score turned out to be 10.2 in experiment [7]; 8.66 in [8]; 7.43 in experiment [9]; 9.5 in experiment [10]; 8.4 in [11]; 8.71 in experiment [12]. Moreover, the PBM binding z-score in experiment [13] was 5.68; in experiment [14] it was 4.57; in experiment [15], 9.94; in experiment [16] it was 6.5; in [17], 3.63; in [18] it was 8.3. Besides, the PBM binding z-score was 5.1 in experiment [19] and 5.36 in [20].

On to TCGAGTAGGTTAGGGGCATTAAGAATGGCGTCGA, for which the PBM binding z-score is 0.466 in experiment [1]; 0.479 in experiment [2]; -0.184 in experiment [3]; 0.739 in experiment [4]; -0.27 in [5]; 1.34 in experiment [6]. Besides, the PBM binding z-score in experiment [7] was determined as 1.07; in experiment [8], 2.13; in [9] it was 1.32; in [10] it was 1.98; in [11], 2.21; in experiment [12] it was 1.23. For the same sequence, the PBM binding z-score in experiment [13] is -0.687; in experiment [14], -1.11; in [15], 0.475; in experiment [16], 0.596; in experiment [17] it was 0.671; in experiment [18] it was 0.713. The PBM binding z-score in [19] is -0.193; in experiment [20], 1.04.

As to TCGAGTAGGTTACCCATGGGGCATTCAGCTTTCT, the PBM binding z-score in experiment [1] was 0.292; in [2], 1.66; in experiment [3], -0.443; in [4], 0.752; in experiment [5], -0.79; in [6] it was 1.09. The PBM binding z-score in [7] stood at 0.462; in [8] it was 1.36; in experiment [9], 1.23; in experiment [10], 1.18; in experiment [11], 2.81; in experiment [12], 2.66. Further, the PBM binding z-score in experiment [13] is -0.222; in [14], -0.778; in experiment [15], -0.0262; in experiment [16] it was 0.0585; in [17] it was -0.728; in [18] it was 0.457. For the same sequence, the values for the PBM binding z-score in experiment [19] and in [20] were -0.95 and 0.891, respectively.

Take ACAGACAGGTGATTAAGGTAACTCAGGCTATCAT: the PBM binding z-score in experiment [1] was 0.396; in experiment [2], 0.0407; in [3] it was -0.11; in experiment [4], -0.0714; in experiment [5] it was -0.205; in experiment [6], 0.176. The PBM binding z-score came out at 0.468 in [7]; 0.0075 in [8]; 0.0784 in [9]; 0.0739 in [10]; 0.239 in [11]; 0.557 in experiment [12]. The PBM binding z-score in [13] is 0.291; in experiment [14] it was -0.545; in experiment [15] it was 0.126; in experiment [16], 0.164; in experiment [17], 0.294; in experiment [18], 1.23. In addition, the PBM binding z-score was 0.587 in experiment [19] and 0.35 in experiment [20].

As for ATCGAAAGGTCGTGAGGTGAGCATACAGAAAGGC, the PBM binding z-score is 4.88 in experiment [1]; 3.62 in experiment [2]; -0.0763 in experiment [3]; 2.89 in [4]; 0.368 in [5]; 4.84 in experiment [6]. Moreover, the PBM binding z-score worked out at 3.58 in experiment [7]; 4.56 in [8]; 1.29 in experiment [9]; 2.96 in [10]; 0.297 in [11]; 2.79 in experiment [12]. Further, the PBM binding z-score in [13] is 1.33; in experiment [14] it was 0.333; in experiment [15] it was 0.137; in experiment [16] it was 2.77; in experiment [17] it was 0.261; in [18] it was 3.85. Further, the PBM binding z-score stood at 0.316 in experiment [19] and 3.89 in [20].
